In the GenesisPotency data set one finds outcome data, which are given here for 56 molecules.

In all, about 290,000 compounds went through this assay and about 3,000 (1%) were called active. Rule as the data show it: active = inhibition mostly above about 36% (no sharp cut-off); inactive = mostly below about 34%. The full list was thinned out, with actives kept by preference.

This assay has as its target T1, Nucleotide-binding oligomerization domain-containing protein 1, Homo sapiens (UniProt Q9Y239).
T1 sequence (whole entry): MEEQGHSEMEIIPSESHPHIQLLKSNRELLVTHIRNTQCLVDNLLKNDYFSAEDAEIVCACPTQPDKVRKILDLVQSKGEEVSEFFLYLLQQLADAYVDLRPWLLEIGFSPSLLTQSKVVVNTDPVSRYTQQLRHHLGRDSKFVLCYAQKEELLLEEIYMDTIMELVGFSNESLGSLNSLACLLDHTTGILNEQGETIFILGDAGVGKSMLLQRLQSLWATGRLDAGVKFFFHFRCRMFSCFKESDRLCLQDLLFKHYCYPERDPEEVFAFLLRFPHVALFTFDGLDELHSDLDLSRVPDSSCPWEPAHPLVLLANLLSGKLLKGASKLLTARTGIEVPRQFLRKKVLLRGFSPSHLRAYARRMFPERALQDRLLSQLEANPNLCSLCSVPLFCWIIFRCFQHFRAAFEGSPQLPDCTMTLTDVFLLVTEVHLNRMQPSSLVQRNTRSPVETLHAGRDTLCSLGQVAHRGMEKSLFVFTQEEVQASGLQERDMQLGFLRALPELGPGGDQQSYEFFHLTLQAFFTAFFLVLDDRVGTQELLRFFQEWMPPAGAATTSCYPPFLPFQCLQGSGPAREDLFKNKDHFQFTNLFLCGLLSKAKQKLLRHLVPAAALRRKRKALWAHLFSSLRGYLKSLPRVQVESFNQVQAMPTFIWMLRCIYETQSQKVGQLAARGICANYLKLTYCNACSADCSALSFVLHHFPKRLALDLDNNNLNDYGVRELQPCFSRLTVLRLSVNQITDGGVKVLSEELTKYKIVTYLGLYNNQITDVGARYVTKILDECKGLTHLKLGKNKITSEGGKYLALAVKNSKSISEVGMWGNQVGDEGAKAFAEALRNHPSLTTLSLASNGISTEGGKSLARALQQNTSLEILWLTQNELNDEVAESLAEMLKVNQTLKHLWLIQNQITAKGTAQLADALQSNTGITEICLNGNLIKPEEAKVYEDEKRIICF
Briefly: NOD1 signaling inhibitors, primary screen, cell-based, luminescence, uHTS (AID 1578).
As to `Cc1ccc(-c2nn(CCC(=O)O)cc2/C=C\C(=O)c2ccc(Br)cc2)cc1`, the call was active.

With `O=C(c1cnc(N2CCN(c3ccccn3)CC2)c2ccccc12)N1CCN(c2cccc(Cl)c2)CC1`, the molecule was classed as active.

As to `N=C1SCC(=O)N1c1ncc(Cc2ccc(F)cc2)s1`, the molecule was called active.

Consider `COc1ccc(C(=O)Nc2ccccc2C(=O)N/N=C/c2ccccn2)cc1OC`, for which the outcome was active.

`Cc1ccc(S(=O)(=O)Nc2cccc3cccnc23)c([N+](=O)[O-])c1`: the call was active.

Take `COc1ccc(NC(=O)/C(Cl)=C(/Cl)S(=O)(=O)Cc2ccc(C)cc2)cn1`: the molecule was called active.

As for `O=C(Nc1ccc(Cl)c(Cl)c1)Nc1ccccc1NS(=O)(=O)c1cccs1`, the call was active.

With `Cn1c(=O)c2c(nc(NCc3ccco3)n2C/C=C/c2ccccc2)n(C)c1=O`, the result was active.

For `COc1ccc(-c2cc3nc(C)n(N)c(=O)c3s2)cc1`, the call was active.

Regarding `Cc1ccc(Cl)c(NC(=O)COC(=O)c2ccccc2C(=O)c2ccc(Cl)c([N+](=O)[O-])c2)c1Cl`, the molecule was classed as active.

As for `Cc1[nH]c(=O)c(C(=O)/C=C/c2ccccc2)c2c1CCCC2`, the outcome was active.

`COc1ccc2cc3c(N)nn(C(=O)c4cccc(F)c4)c3nc2c1`: the molecule was called active.

With `Cn1c(=O)c(C(=O)CCl)c(N)n(Cc2ccccc2)c1=O`, the call was active.

As to `N#Cc1c(NC(=O)CSc2ncn[nH]2)sc2c1CCCCC2`, the result was active.

Regarding `COC(=O)C1CCCCN1C(=O)c1cc(COc2cccc3cnccc23)on1` (stereo unspecified), the call was active.

For `Cc1ccc(S(=O)(=O)c2ncccc2[N+](=O)[O-])cc1`, the outcome was active.

For the molecule `N#CC(c1cccc(Cl)c1)c1ccc2c(C(F)(F)F)cc(C(F)(F)F)nc2n1` (stereo unspecified), the molecule was classed as active.

As to `OCCCNc1nccc(-c2cc(Nc3cccc(Cl)c3)ncn2)n1`, the molecule was called active.

On to `O=C(Nc1ccc(Cl)c(S(=O)(=O)N2CCOCC2)c1)c1ccc(OCC2CCCO2)cc1` (stereo unspecified), for which the result was active.

In the case of `Cc1ccc(C(=O)O/N=C(\N)c2ccccn2)c(C)c1`, the molecule was classed as active.

For the molecule `Cn1nccc1C(=O)NC1CCCc2c1cnn2-c1ccc(C(C)(C)C)cc1` (stereo unspecified), the molecule was classed as active.

Take `COc1ccc(C)cc1NC(=O)c1ccccc1NS(=O)(=O)c1ccc(Cl)s1`: the molecule was called active.

As for `Cc1ccc(C(=O)CN2C(=O)c3ccccc3S2(=O)=O)cc1`, the outcome was active.

Regarding `COc1ccc(Br)cc1/C=C/C(=O)c1ccc(NC(C)=O)cc1`, the result was active.

Regarding `O=C(N/N=C/c1ccc([N+](=O)[O-])s1)c1ccccc1Br`, the molecule was classed as active.

`CCCN(CCC)c1ncnc2nc[nH]c12`: the outcome was active.

As for `COC(=O)Cc1[nH]n(-c2nc3ccccc3s2)c(=O)c1C(C)=Nc1ccc(C)cc1`, the outcome was active.

As to `Cc1ccc(-c2noc(CCCC(=O)NC3CCCCC3)n2)cc1`, the result was active.

Take `COc1ccc(CCNc2ncnc3sc(C)cc23)cc1OC.Cl`: the result was active.

Consider `COc1cccc(Nc2nc(NCCO)c3ccccc3n2)c1.Cl`, for which the call was active.

`COc1ccc(-n2cnc3ccccc32)cc1`: the result was active.

As for `O=S1(=O)C=C(Sc2nc3cc(Cl)ccc3o2)c2ccccc21`, the outcome was active.

`CC1=Nc2ccccc2/C1=C/c1sc(=N)n(-c2nccs2)c1O`: the outcome was active.

For the molecule `Cc1ccc(-c2csc(N3CCC(NS(=O)(=O)c4ccc5c(c4)OCCO5)CC3)n2)cc1`, the result was active.

With `Cc1cc(Br)ccc1SCC(=O)OC/C(O)=C(\C#N)c1nc2ccccc2[nH]1`, the call was active.

Regarding `COc1ccc(-c2cn[nH]c2-c2ccc(OC)cc2)cc1`, the molecule was classed as active.

In the case of `S=C(NNc1ccnc2cc(Cl)ccc12)Nc1ccccc1Cl`, the call was active.

Consider `Cc1[nH]c2ccccc2c1C(=O)CCl`, for which the molecule was called active.

For `c1ccc(CNc2ncnc3ccccc23)cc1`, the call was inactive.

On to `CCOC(=O)c1cccc2c1-c1ccccc1/C2=N/O`, for which the call was active.

Regarding `COc1cc(OC)cc(-c2cc3nc(C)c(CCC(=O)O)c(C)n3n2)c1`, the result was active.

With `O=C(CSc1nnnn1C1CC2CCC1C2)Nc1ccnc2ccccc12` (stereo unspecified), the call was active.

For the molecule `Cc1c(C#N)c(NC(=O)CCl)n(Cc2ccccc2)c1C`, the outcome was active.

Consider `Cc1cc(C)c(C(=O)/C=C/c2ccc(C(C)C)cc2)c(=O)[nH]1`, for which the outcome was active.

Turning to `CC1CCC/C=C/C(=O)c2c(O)cc(O)cc2CC(=O)O1` (stereo unspecified), the molecule was classed as active.

For the molecule `OCCCNc1ncnc2scc(-c3ccc(Cl)cc3)c12`, the result was active.

On to `O=C(/C=C/c1ccc([N+](=O)[O-])s1)N1CCCCC1`, for which the call was active.

With `CCOc1ccc(/C=C/C(O)=C2/C(=O)N(C)C3(C)CC2c2ccccc2O3)cc1OC` (stereo unspecified), the result was active.

`COc1ccc(C2=Nn3c(nnc3-c3ccncc3)SC2)cc1`: the result was active.

For `O=C(Nc1ccccc1)C1=C(c2ccccc2)S(=O)(=O)CCS1(=O)=O`, the result was active.

Take `COc1ccc(CNc2ncnc3ccccc23)cc1`: the call was active.

Regarding `COc1ccccc1C(=O)Nc1nc(-c2ccc(S(=O)(=O)N3CCOCC3)cc2)cs1`, the molecule was called active.

On to `Cc1cccc(CS(=O)(=O)c2ncc(Cl)c(C(=O)Nc3nnc(C(C)C)s3)n2)c1`, for which the molecule was classed as active.

With `O=C(Nc1nccs1)c1sc2cc(Cl)ccc2c1Cl`, the call was active.

In the case of `N#CC1=C(N)N2C(=C(C#N)C1c1cccc(Br)c1)Nc1ccccc12` (stereo unspecified), the molecule was classed as active.

Regarding `N=C1S/C(=C\c2ccco2)C(=O)N1c1nccs1`, the molecule was called active.
